TEAD-YAP inh = TEAD-YAP interaction inhibition; 1.4% of 640,000 active; inhibition, % at 9.12 µM; AID 1259422; HEK-TIYL cells, TEAD-Gal4/YAP UAS-luciferase luminescence; in the data active = inhibition above about 32%;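 also: 0% = median of test compound wells and 100% = reference inhibitor wells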
GPR151 activ = activators of human GPR151. Q8TDV0. PathHunter beta-arrestin GPR151 cells, luminescence. activation, % at 11.2 µM. 1% of 650,000 active. AID 1508602; in the data active = activation above about 4.9%;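 also: 0% = median of compound wells and 100% = cells with positive control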
Target sequence (Q8TDV0 whole entry, looked up): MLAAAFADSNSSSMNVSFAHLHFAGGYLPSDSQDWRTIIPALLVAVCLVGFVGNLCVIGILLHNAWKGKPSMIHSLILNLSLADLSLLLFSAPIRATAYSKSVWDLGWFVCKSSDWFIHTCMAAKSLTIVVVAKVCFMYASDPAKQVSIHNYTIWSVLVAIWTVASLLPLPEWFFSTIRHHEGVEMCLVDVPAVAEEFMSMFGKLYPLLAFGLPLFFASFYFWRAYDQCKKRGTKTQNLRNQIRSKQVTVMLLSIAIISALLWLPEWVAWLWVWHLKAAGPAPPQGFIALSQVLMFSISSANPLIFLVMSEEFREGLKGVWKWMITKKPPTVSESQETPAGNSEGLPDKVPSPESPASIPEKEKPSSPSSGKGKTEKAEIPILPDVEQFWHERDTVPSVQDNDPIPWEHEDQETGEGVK
MITF inh = blocks human microphthalmia-associated transcription factor | AlphaScreen MITF homodimerization, bead proximity signal | inhibition, % at 2.6 µM | 0.91% of 650,000 active | AID 1259374; in the data active = inhibition above about 50%;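 also: 0% = vehicle wells with protein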
FBW7 activator = human FBW7 E3 ligase activation, primary screen; Q969H0; AlphaScreen FBW7–phospho-cyclin E peptide binding, activator screen; normalized activity (activation), % at 26.1 µM; 0.13% of 650,000 active; in the data active = normalized activity above about 1.9%;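 also: purified mutant Fbw7 with reduced substrate affinity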
Starred values were filed as active, the others as inactive. Compounds with a hit are over-represented: about 3.5% of the library has one in this group of screens.

SMILES	TEAD-YAP inh	GPR151 activ	MITF inh	FBW7 activator
COc1cccc2c1C(=O)c1c(O)c3c(c(O)c1C2=O)C[C@@](O)(C(C)=O)C[C@@H]3O[C@H]1C[C@H](N)[C@H](O)[C@H](C)O1	93*	-1	23	0
COc1ccc(Nc2ccnc3c(-c4ccc(OC)nc4)cnn23)cn1	-15	0	5	0
COc1ccc(C2NC(=O)c3[nH]nc(-c4ccc(C)cc4)c32)c(OC)c1 (configuration not stated)	44*	0	12	0
COc1cc(NC(=O)c2c(C)nc3cc(C)ccn23)cc(OC)c1OC	2	0	29	0
CCOCCn1ccc2c(OCC(=O)Nc3ccc(F)cc3F)cccc2c1=O	4	2	6	0
Cc1ccccc1OCC(=O)NNC(=O)c1ccc(N2CCCCC2)c([N+](=O)[O-])c1	5	-1	3	0
COc1ccc(OC)c(CN2CCN(Cc3ccc(OC)cc3OC)CC2)c1	-3	0	30	-1
COCCn1c(/C=C/c2ccccc2)nc2ccccc21	-50	-3	3	1
COc1ccc2cc3c(N)[nH]nc3nc2c1	80*	0	1	0
CC1(C)CC(=O)C=C(NNC(=O)C2CC3CCC2C3)C1 (configuration not stated)	0	1	3	0
CCS(=O)(=O)Nc1ccc(-c2cn3c(C)csc3n2)cc1	33*	2	0	0
Cc1ccc(-n2c(SCC(=O)NCc3ccccc3)nc3n[nH]c(C)c3c2=N)cc1Cl	19	5	19	0
O=C(O)CNc1ncnc2ccc(Br)cc12	3	-1	13	0
O=C(Nc1ccc(Cc2ccncc2)cc1)c1ccc(Oc2ccc(C(=O)Nc3ccc(Cc4ccncc4)cc3)cc2)cc1	62*	0	6	0
O=C(Nc1nc2ccc(C(=O)N3CCOCC3)cc2s1)c1cccs1	42*	-9	15	0
CCC[C@@H]1NC(=O)[C@H]2CN(C(=O)c3ccc(-c4ccccc4)cc3)CCN2C1=O	13	-1	7	0
N/C(=N\O)c1ccc(Oc2ccc(Oc3ccc(/C(N)=N/O)cc3)cc2)cc1	84*	0	3	2
O=C(O)c1ccccc1/C=N/Nc1nc2ccccc2s1	94*	-7	5	0
CCCCP(=Nc1ccccc1)(N(CC)CC)N(CC)CC	92*	1	8	0
CC(=O)c1ccc(C(=O)N2CCOc3ccc(CN4CCN(C(C)=O)CC4)cc3C2)cc1	5	0	5	2.3*
CCCCCn1c(SCC(=O)c2ccccc2)nc2cc(C(=O)NCc3cccc(Cl)c3)ccc2c1=O	2	1	10	0
CCC(=O)Nc1sc2c(c1-c1nc3ccccc3s1)CCN(CC)C2	54*	2	6	0
CC1CCN(c2nc(-c3ccc(C(C)(C)C)cc3)nc3ccccc23)CC1	49*	0	-3	0
COC(=O)Nc1ccc(C(C)(C)C)cc1[N+](=O)[O-]	-5	-2	14	0
O=C(CSc1ccccn1)Nc1ccc(-c2ccc(NC(=O)CSc3ccccn3)cc2)cc1	15	1	4	0
SMILES	TEAD-YAP inh	GPR151 activ	MITF inh	FBW7 activator
CCOC(=O)CC1(NC(=O)CC2C(=O)NCCN2CC(C)C)CCCCC1 (configuration not stated)	3	-1	-3	0
CN(Cc1ccn[nH]1)C(=O)c1ccc(OC2CCN(C(=O)C3CC3)CC2)cc1	-7	0	13	0
CC(C)(C)C(=O)N1CCC[C@@H](Cn2nc(-c3cccs3)ccc2=O)C1	66*	0	12	0
COC(=O)c1c(C)[nH]c(C(=O)CN2CCCC2c2nc3ccccc3s2)c1C (configuration not stated)	1	0	-9	0
CC(C)Oc1ccc(Br)cc1C(=O)N/N=C/c1ccco1	38*	1	-2	0
CC(=O)C1=C(c2ccc(C3CCCCC3)cc2)N(C(C)=O)n2c(C)nnc2S1	41*	0	15	0
COC(=O)C1=C(C(=O)OC)SC(=C2C(=S)C(C)(C)N(C(=O)c3ccccc3-c3ccccc3)c3cc(C)ccc32)S1	-2	-1	61*	0
CC(=O)Nc1ccc(N2CCOCC2)cc1	-9	1	-5	0
Cc1ccc(NC(=O)c2ccccc2)s1	57*	-5	3	0
CC(C)/C=C/CN1CCc2nnc(CNC(=O)C3CCC(=O)N3)n2CC1 (configuration not stated)	4	-1	7	0
CCC(=O)NCCc1c[nH]c2ccc(OC)cc12	6	-1	9	0
O=C(Nc1ccccc1)C1CCCN1C(=O)NC1CCCCC1 (configuration not stated)	0	0	-8	0

Compound activity as filed in PubChem BioAssay.
